Compound activity (PubChem BioAssay)
Rows were chosen to be rich in hits. Some 7.9% of all compounds tested hit in one or more screens of this group.
HCV inh: HCV inhibition; 340,000 tested, 3.4% active; Potency, µM (highest dose often 41.8 µM), for the others: at the highest dose activity change, negative = inhibition, hits mostly inhibitors; Huh7.5.1 HCVcc-Cre infection, luciferase reporter, 44 h; active = well fitted inhibition curve with a large enough effect; inconclusive = small, poorly fitted or top-dose-only effect, or another doubt; inactive = no such curve, though single readings can be large or run the other way; also: potency is read from the fitted curve at half-maximal effect
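Cells seeded at 1,000/well and cultured 4 h, then compounds added followed by HCVcc-Cre virus (~0.5 moi). After 44 h further culture, luciferase substrate was added, plates held 15 min at room temperature, and luminescence read for 15 sec.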
HCMV antiviral: human cytomegalovirus inhibition; HFF cells, HCMV-luciferase reporter, 72 h; stronger effect = lower value; activity change, negative = inhibition, % at 57.5 µM; 410,000 tested, 4.5% active; AID 1259415; in the data active = activity change below about -60%; inconclusive = no clear call, values can overlap the other calls; inactive = above about -39%
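HFF cells seeded 16 h at 37C, treated with compounds, infected with luciferase-reporter HCMV at MOI 1 PFU/cell; luciferase read at 72 h post infection, normalized to buffer-only and Salinomycin controls.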
MARV entry inh: Marburg virus entry inhibition | Marburg virus pseudotyped entry inhibition, cell reporter | Potency, µM (top dose mostly 37.8 µM), for inactives: top-dose activity change, negative = inhibition, usual class: inhibitors | 300,000 tested, 1.8% active | AID 540276; calls by dose curve; tested in HEK293 cells; also: potency is read from the fitted curve at half-maximal effect
Lassa entry inh: Lassa virus entry inhibition; Potency, µM (doses to about 37.9 µM), without a hit: at the top dose activity change, negative = inhibition, actives largely listed as inhibitors; 300,000 tested, 1.2% active; Lassa virus pseudotype entry inhibition, cell reporter; AID 540256; calls by dose curve; tested in HEK293 cells; also: potency is read from the fitted curve at half-maximal effect; nearly all actives have a fitted effect of over 50% in size
FMDV inh: foot and mouth disease virus antiviral activity; 410,000 tested, 1.2% active; AID 1159524; FMDV antiviral cell-based qHTS; Potency, µM (titrated, usually from 57.9 µM), for inactives: at the highest dose activity change, negative = inhibition, actives largely listed as inhibitors; calls by dose curve; tested in HEK293T cells; also: read-out not given here; potency is read from the fitted curve at half-maximal effect; nearly all actives have a fitted effect of over 45% in size
* marks the source's active call; other numbers are inactive results; ? = inconclusive; nt = not tested or not shown; [ ] = another dose, or the depositor's remark. % is scaled to controls: 0 for no effect and ±100 for the full control effect.

SMILES	HCV inh	HCMV antiviral	MARV entry inh	Lassa entry inh	FMDV inh
CCOC(=O)c1cnc2c(C(F)(F)F)cccc2c1Nc1cccc(C(=O)OC)c1	nt	-18	6%[46.1 µM]	23%[46.1 µM]	-27%
Oc1c(C(c2ccc(Cl)cc2Cl)N2CCN(c3ccccc3)CC2)sc2nc(-c3ccco3)nn12 (stereo not given)	nt	5	nt	-16%[46.1 µM]	-6%
COC(=O)C1CCN(Cc2ccc3c(c2)CN(C(=O)c2sc(C)nc2C)CCO3)CC1	nt	nt	nt	nt	-8%
Cc1cccc2c1nc(-c1ccccc1)n1nnnc21	-29%	-60*	-2%	-8%	-1%
CN(C)CCNC(=O)c1cccc(-c2cnc3c(NC=O)cc(-c4ccc(S(C)(=O)=O)cc4)cn23)c1	nt	-66*	nt	nt	6%
CCCCc1ccc(NC(=O)COC(=O)c2ccc3ncsc3c2)cc1	nt	2	nt	nt	-23%
Cc1cccc(C)c1N(CC(=O)NCc1ccco1)C(=O)CNS(=O)(=O)c1ccc(F)cc1	14%	12	8.9µM*	-29%	25%
COc1cc([C@@H]2C(C(C)=O)=C(O)C(=O)N2c2ccc(Br)cn2)ccc1O	nt	nt	-9%	nt	nt
CCN(c1ccccc1)S(=O)(=O)c1ccc(OC)c(NC(=O)c2ccccc2OC)c1	?	-8	18%	-12%	-7%
COc1cc(NS(=O)(=O)c2ccc(N/C=C(\C#N)c3nc4cc(Cl)ccc4o3)cc2)nc(OC)n1	-11%	-86*	?	?	?
Cc1cc(NNC(=O)c2cccc(C(F)(F)F)c2)nc2c1c(C)nn2C	4.5µM*	?	nt	nt	?
O=C1C=C(N2CCCCC2)c2ccccc2C1=O	7.1µM*	-97*	?	8.9µM*	22µM*
COc1ccc(OC)c(S(=O)(=O)N2CCC(C(=O)Nc3ccc(C)c(C)c3)CC2)c1	?	-30	?	-24%	25µM*
CCN(CC)S(=O)(=O)c1ccc(NC2c3ccccc3C(=O)N2c2ccc(C)cn2)cc1 (stereo not given)	14µM*	49	nt	nt	27%
O=C(Nc1nc(-c2cccnc2)cs1)c1ccc(S(=O)(=O)N2CCOCC2)cc1	-5%	-7	-21%	-20%	?
Cc1cc2oc(=O)sc2cc1NS(=O)(=O)c1ccccc1	-13%	-9	-1%[46.1 µM]	11µM*	6%
Cn1c(SCc2cccc([N+](=O)[O-])c2)nc2c(c1=O)SCC2	?	-72*	?	?	28µM*
COc1ccccc1-c1cc(NC(C)=O)c2ncc(-c3cccc(C(F)(F)F)c3)n2c1	nt	15	nt	nt	-28%
Cc1ccccc1-n1cc(CNC(=O)CN2Cc3ccccc3OC(C)C2)cn1 (stereo not given)	nt	nt	nt	nt	-6%
CCOC(=O)NN=C1C[C@@H](O)[C@@H](O)[C@@H]2[C@H]3C(=O)N([C@@H](C)c4ccccc4)C(=O)[C@@H]3CC[C@@H]12	nt	nt	-22%[14.2 µM]	nt	nt
CS(=O)(=O)Nc1c(O)ccc2c1CCC[C@H]2C1=NCCN1	nt	nt	nt	nt	-19%
Cc1cccc(NS(=O)(=O)c2ccc(C)c(C(=O)OCC(=O)Nc3cc(C)on3)c2)c1	-24%	-39	?	4.5µM*	25%
c1ccc(C[C@H]2CN=C(Nc3ccccc3)N2CC2CCC2)cc1	-19%	-26	nt	nt	-21%
O=C(OCCO)c1c(-c2ccccc2)oc2c1C(OCCO)CCC2 (stereo not given)	nt	-4	nt	nt	-20%
Cc1c(C(=O)Nc2ccc(F)cc2)nnn1-c1cccc(C(F)(F)F)c1	?	-88*	-1%[46.1 µM]	?	-16%
SMILES	HCV inh	HCMV antiviral	MARV entry inh	Lassa entry inh	FMDV inh
COCCn1ccc2c(OCC(=O)NCCc3ccccc3)cccc2c1=O	10µM*	-4	-18%[46.1 µM]	?	32%
Cn1nc(C(=O)Nc2cccc(S(=O)(=O)N3CCCCC3)c2)c2ccccc2c1=O	?	110	6.3µM*	-22%	-16%
O=C(Nc1cccc(C(=O)NC2CC2)c1)c1ccc(Cl)c(S(=O)(=O)N2CCOCC2)c1	?	-22	nt	nt	?
CC1CCN(c2nc(-c3ccccc3O)nc3ccccc23)CC1	?	53	-23%	-4%	-15%
COc1cc(C(=O)Nc2cccc(C)n2)ccc1OCC(=O)N1CCOCC1	4%	0	nt	nt	-13%
COc1ccccc1NC(=O)C(C)OC(=O)C(C)SCC(=O)Nc1ccc(C)cc1 (stereo not given)	-1%	7	29%	2%	-4%
O=C(/C=C/c1ccccc1)N1CCN(S(=O)(=O)c2ccc(F)cc2)CC1	12%	-12	?	5%	-19%
